Screening results as filed in PubChem.
CHT PAM: allosterically activates the human high affinity choline transporter | CHT-expressing cells, membrane potential dye, choline EC20; hits give high values; LV-AA mutant CHT in HEK293 cells | B-score at 10 µM | 310,000 compounds, 0.49% hits;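 active = initial fluorescence not abnormally high and integrated response B-score, plate-corrected, over 3 SD above library mean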
Target sequence (Q9GZV3 whole entry, looked up): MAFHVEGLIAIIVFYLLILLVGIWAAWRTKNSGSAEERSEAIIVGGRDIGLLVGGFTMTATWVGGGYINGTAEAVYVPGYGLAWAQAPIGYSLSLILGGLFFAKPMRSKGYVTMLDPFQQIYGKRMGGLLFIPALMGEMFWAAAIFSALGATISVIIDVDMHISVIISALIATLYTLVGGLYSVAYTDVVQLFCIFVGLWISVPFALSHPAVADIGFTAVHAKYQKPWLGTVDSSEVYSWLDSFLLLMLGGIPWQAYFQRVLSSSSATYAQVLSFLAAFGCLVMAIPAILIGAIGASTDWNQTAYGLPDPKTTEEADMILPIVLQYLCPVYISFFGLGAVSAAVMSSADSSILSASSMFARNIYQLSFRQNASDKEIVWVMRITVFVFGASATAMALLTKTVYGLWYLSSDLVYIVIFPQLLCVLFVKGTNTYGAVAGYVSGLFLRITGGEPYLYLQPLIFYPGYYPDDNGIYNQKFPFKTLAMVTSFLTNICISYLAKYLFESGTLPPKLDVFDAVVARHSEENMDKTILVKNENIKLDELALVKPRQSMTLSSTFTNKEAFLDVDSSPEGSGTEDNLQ
H9c2 TAG inh: reduces triacylglycerol accumulation in H9c2 cells. 230,000 compounds, 0.66% hits. Nile Red lipid (TAG) fluorescence; cells loaded with 200 µM oleic acid. inhibition, % at 12.5 µM;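 active = pattern-corrected inhibition of lipid staining of at least 50% with the nuclear-stain viability signal not falling by more than 50%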;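 also: 0% = DMSO wells and 100% = triacsin C control wells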
CHT block: inhibits the human high affinity choline transporter; B-score at 10 µM; CHT-expressing cells, membrane potential dye, choline response; hits give low values; 310,000 compounds, 0.86% hits; Q9GZV3;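 active = B-score over 3 SD under the library average, and starting fluorescence ratio not unusually high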;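 also: choline stimulus applied at its EC90 after an EC20 pre-addition; B-score computed on integrated fluorescence ratio after choline addition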
beta cell repl: inducers of beta-cell replication in MIN6 cells; 330,000 compounds, 0.29% hits; MIN6 cells proliferation, ATPlite luminescence, 48 h; cells starved in 0.2% serum; 100% = growth in 10% serum; proliferation, % at 10 µM; AID 2380;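 active = compounds whose signal lies at least 3.5 SD above the mean of all wells on their plate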;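 also: 0% = DMSO-treated cells in low-serum medium and 100% = 10% serum control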
CHT block conf: human CHT inhibition, confirmatory screen; shares compounds with CHT block; CHT-expressing cells, choline membrane potential dye; LV-to-AA substituted CHT, HEK293 cells; CHT activity remaining % of control (hits give low values), % at 10 µM; 2,400 compounds, 70% hits;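 active = choline transporter activity left, mean of duplicates at 10 µM, below buffer-only control mean minus 3 SD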;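 also: depolarization triggered by choline at its EC90 following an EC20 pre-addition; 0% = hemicholinium-3 full block and 100% = buffer-only control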
HEK293 MPD ctr: activity in parental HEK293 cells lacking CHT; shares compounds with CHT block; membrane potential dye, choline response; active = decrease or increase beyond buffer ±3SD; membrane potential ratio readout (active if shifted either direction beyond buffer ±3SD; no single direction) at 10 µM; 2,400 compounds, 4% hits; AID 493222;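 also: parental cells lack the transporter so any hit is non-specific; ratio is peak minus trough fluorescence over baseline after EC90 choline challenge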
* marks the source's active call; other numbers are inactive results; i = inactive; . = not tested or not shown. An excerpt weighted towards active compounds, which were near 1.7% of everything screened.

SMILES	CHT PAM	H9c2 TAG inh	CHT block	beta cell repl	CHT block conf	HEK293 MPD ctr
COc1ccc(C=O)cc1Cn1cnc2c(cnn2C)c1=O	i	-5.5	-5.71*	-1.9	i	i
CCC(Cc1ccccc1)NC(=O)CCc1ccccc1 (centres undefined)	i	-3.3	i	1.2	.	.
COc1ccc(-n2cccc2/C=C2\C(=N)N3N=C(c4ccco4)SC3=NC2=O)cc1	i	.	i	-4.1	.	.
O=C(Nc1cccc(OC(F)(F)F)c1)c1ccc(-c2cccnc2)c2ccoc12	.	12.4	.	.	.	.
CCO[C@@H]1OC(C(=O)N2CCN(Cc3ccccc3)CC2)=C[C@H](c2coc3ccccc3c2=O)[C@H]1CCCO	i	.	i	2.4	.	.
CCN1CCN(c2nc3ccccc3nc2C(C#N)C(=O)OC2CCCCC2)CC1 (centres undefined)	.	43.8	.	.	.	.
CCc1nn(C(C)C(=O)NC(C)CCc2ccco2)c(=O)c2cc3occc3n12 (centres undefined)	i	.	-5.92*	0.9	49.0%*	-13.7*
COCCNC(=S)N/N=C1\CC(C)CC(C)(C)C1 (centres undefined)	i	-12.8	i	-0.6	.	.
CN(CC(=O)NCCc1ccc(F)cc1)Cc1cccc(Cl)c1	i	0.6	i	-3.5	.	.
COc1ccc(S(=O)(=O)/N=C2/NC(=O)/C(=C\c3cc(OC)c(OC)cc3[N+](=O)[O-])S2)cc1	i	8.1	i	-0.7	.	.
CC(=O)NS(=O)(=O)c1ccc(NC(=S)NC(=O)CC(C)C)cc1	i	.	i	-1.1	.	.
COc1ccc(C(=O)NCCCSC)cc1OC1CCN(C(C)C)CC1	i	4.8	-9.06*	-2.5	18.0%*	i
CCOC(=O)c1c(C)nc2sc3c(=O)n(-c4ccc(C(C)=O)cc4)nnc3c2c1-c1ccc(OC)cc1	i	-0.7	i	0.5	.	.
COc1ccc(-c2ccc(-c3cc(=O)oc4cc(OC)c(OC)c(OC)c34)cc2)cc1	.	13.4	.	.	.	.
O=C(Nc1cc(F)ccc1F)C1CCCN(c2ncnc3c2nc2n3CCCCC2)C1 (centres undefined)	i	.	-6.01*	-2.1	46.1%*	i
Cc1ccc(-c2nnc(N3CC(C)OC(C)C3)c3ccccc23)cc1 (centres undefined)	i	-1.4	-7.54*	-3.5	58.6%*	i
Cc1cc2ncn(-c3ncnc4sc(C)c(C)c34)c2cc1C	i	7.6	i	-3.0	.	.
CCOc1ccccc1C(=O)OCC(=O)Nc1nnc(-c2ccccc2)o1	i	7.0	i	2.7	.	.
CCN1CCn2c3c(c4cc(C)ccc42)CCCC31 (centres undefined)	i	-12.1	i	-0.3	.	.
COc1ccc(CN(C(=O)c2cccs2)C(C(=O)NC2CCCCC2)c2ccc3ncccc3c2)cc1 (centres undefined)	i	.	-8.1*	-3.5	43.1%*	i
c1ccc(Nc2nc(N3CCOCC3)nc(N3CCOCC3)n2)cc1	i	45.7	i	0.7	.	.
CNC(=O)CSc1nc2ccccc2c(=O)n1C1CCCCC1	i	.	i	-3.5	.	.
CC(c1ccc(F)cc1)n1c(-c2cccs2)n[nH]c1=S (centres undefined)	i	5.1	i	0.4	.	.
Fc1ccc(Nc2nc(N3CCOCC3)nc(N3CCOCC3)n2)cc1	i	.	i	3.5	.	.
S=c1[nH]nc(-c2ccccn2)n1/N=C/c1cccc(Cl)c1	i	-1.0	-5.72*	0.4	i	i
SMILES	CHT PAM	H9c2 TAG inh	CHT block	beta cell repl	CHT block conf	HEK293 MPD ctr
Cc1ccc[n+](CC(=O)Nc2cc(C(F)(F)F)ccc2N2CCOCC2)c1	i	-22.1	-8*	-0.8	25.1%*	i
O=C(c1ccc(Cl)c(S(=O)(=O)N2CCCC2)c1)N1CCN(c2ccccc2)CC1	i	3.1	-6.02*	-3.6	42.3%*	i
CC1CCN(Cc2c(C(=O)O)nnn2-c2nonc2N)CC1	i	20.8	i	-2.1	.	.
CCOC(=O)N1CCN(C(=O)CCCn2c(=S)[nH]c3ccc(Br)cc3c2=O)CC1	i	.	-5.32*	-0.1	55.2%*	i
N#C/C(=C\c1ccc(OCCN2CCOCC2)cc1)C(=O)Nc1ccccc1F	i	-7.3	i	2.3	.	.
CCn1c2ccccc2c(=O)c2ccccc21	i	10.6	-8.18*	-2.0	14.9%*	i
Oc1c(Cl)cc(Cl)cc1C=Nc1ccc(Br)cc1	i	.	-6.54*	-3.4	51.1%*	i
O=C(Nc1nc(-c2ccccc2)cs1)c1ccccc1NS(=O)(=O)c1ccc(F)cc1	i	-0.9	-7.95*	-6.2	42.4%*	i
NC(=O)CC(NC(=O)c1ccc(Br)cc1)c1ccc(N2CCCCCC2)c([N+](=O)[O-])c1 (centres undefined)	i	-7.4	-7.74*	-8.8	58.6%*	i
CC(=O)Nc1cccc(-c2csc(C(C)(NC(C)=O)c3ccccc3)n2)c1 (centres undefined)	.	-9.0	.	.	.	.
CC1=C(C(=O)N2CCOCC2)CC(CC(=O)NCCc2ccccn2)C(=O)N1Cc1ccc(C(C)(C)C)cc1 (centres undefined)	.	17.8	.	.	.	.
CCCN1CCN(C(=S)Nc2ccc3nc(N4CCN(CC)CC4)cc(C)c3c2)CC1	i	15.9	-9.17*	-5.8	22.2%*	i
Cc1ccc(-n2nc(C(=O)O)cc2-c2ccccc2Cl)cc1	i	.	i	-0.5	.	.
CCCc1cc(C(=O)NNC(=S)NC(C)c2ccccc2)cs1 (centres undefined)	i	.	-6.19*	1.6	18.0%*	i
O=C(O)c1ccc2c(c1)N(Cc1ccc(F)cc1)C(=O)c1ccccc1S2	i	-6.0	-5.22*	-0.7	63.9%*	i
O=C1c2ccccc2N2C(=O)c3ccccc3[C@H]2N1c1ccccc1	i	14.9	i	2.4	.	.
O=C(COC(=O)Cc1cccs1)Nc1ccccc1Cl	i	1.0	-5.49*	0.4	i	i
CCOC(=O)C1=C(COC(=O)/C=C/c2ccc(OC)c(OC)c2)NC(=O)NC1C (centres undefined)	i	-9.3	i	3.8	.	.
O=S(=O)(c1ccc(Br)cc1)c1nc(-c2ccco2)oc1NCC1CCCO1 (centres undefined)	i	-6.8	i	1.6	.	.
Cc1cc(C)nc(/N=C(\N)Nc2ccc([N+](=O)[O-])cc2)n1	i	.	i	0.2	.	.
CC(C)N(C)CCOC(=O)C1COc2ccccc2O1 (centres undefined)	i	-3.4	-5.99*	-0.5	7.5%*	i
O=C(CCC(=O)N1CCN(c2ccccc2F)CC1)N1CCN(c2ccc(F)cc2)CC1	i	.	-5.38*	-2.0	68.6%*	i
O=C(Nc1ccccc1Cl)c1ccc(S(=O)(=O)NCC2CCCO2)cc1 (centres undefined)	i	.	-6.42*	0.1	30.9%*	i
Cc1cccc(N2CCN(C(=O)Cc3c(C(=O)O)[nH]c4ccc(Cl)cc34)CC2)c1C	i	-7.0	-11.1*	-3.0	56.2%*	i
C=C(c1ccc2nc(NC(=O)OC)[nH]c2c1)c1cccs1	.	27.3	.	.	.	.
